# Several values for one entry are separate records, joined by “and”; a condition that tells them apart may be missing. Equal values may be shown once. The panel holds about 83,000 compounds, 20% with a hit somewhere; the sample as a whole holds those more often.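 Results are percent growth after 48 hours of single-concentration exposure. 100 means growth as in untreated cells, lower positive values show inhibition; negative values down to -100 show cell death.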 Activity calls are given as the source filed them. Rule for the calls: active = growth percent below 10; inactive = the rest.
# Columns and labels:
# Test in all cases: NCI-60 one-dose screen, 48 h (100 = growth as untreated, 0 = no growth, -100 = all killed)
# Conditions in all cases: 10 µM unless noted
# [1] = test system: T-47D breast
# [2] = test system: BT-549 breast
# [3] = test system: MDA-MB-435 melanoma
# [4] = test system: SW-620 colon
# [5] = test system: MCF7 breast
# [6] = test system: HCT-116 colon
# [7] = test system: HCC-2998 colon
# [8] = test system: KM12 colon
Structure (SMILES),growth [1],growth [2],growth [3],growth [4],growth [5],growth [6],growth [7],growth [8]
COc1cc(-c2[nH]ncc2Nc2ccc(Cl)cc2)cc(OC)c1OC,46.4% (inactive),29.8% (inactive),55.5% (inactive),82.6% (inactive),41.9% (inactive),58.4% (inactive),83.4% (inactive),63.5% (inactive)
CN1CCCc2cc(/C=C3\SC(=S)N(C(Cc4ccc(O)cc4)C(=O)O)C3=O)ccc21 (configuration not stated),87.1% (inactive),106% (inactive),103% (inactive),102% (inactive),94.5% (inactive),106% (inactive),93.6% (inactive),105% (inactive)
CCOC(=O)C1=C(C)N=C2SC=C(c3ccc(F)cc3)N2[C@H]1c1cn(-c2ccccc2)nc1-c1ccc(Cl)cc1,79.6% (inactive),93.1% (inactive),94.4% (inactive),100% (inactive),87.2% (inactive),90% (inactive),105% (inactive),107% (inactive)
COC(=O)c1nc(-c2ccc(C)cc2)oc1S(=O)(=O)c1ccc(Cl)cc1,88.6% (inactive),83.4% (inactive),107% (inactive),80% (inactive),89.8% (inactive),77.7% (inactive),112% (inactive),116% (inactive)
COc1ccc(-c2[nH]c3ccccc3c2-c2ccc(OC)cc2)cc1,41.1% (inactive),90.9% (inactive),-33.1% (active),37.1% (inactive),16.2% (inactive),24.4% (inactive),32.3% (inactive),16.6% (inactive)
O=C(N=Nc1c(O)[nH]c2ccccc12)Nc1ccccc1Cl,42% (inactive),96.6% (inactive),84.5% (inactive),85.2% (inactive),19.8% (inactive),89.8% (inactive),78.2% (inactive),53.6% (inactive)
O=C1C(N2CCOCC2)=C(I)C(=O)c2ncccc21,53.7% (inactive),87.1% (inactive),-69.4% (active),69.2% (inactive),41.3% (inactive),49.4% (inactive),86.8% (inactive),91.8% (inactive)
Clc1ccc2c(NCCN3CCN(c4ccnc(N5CCCC5)n4)CC3)ccnc2c1,2.2% (active),75.8% (inactive),15.2% (inactive),12.9% (inactive),12.3% (inactive),4.45% (active),0.613% (active),54.3% (inactive)
O=C(Nc1ncc(Cc2cccc(C(F)(F)F)c2)s1)c1ccc2c(c1)OCCO2,42.5% (inactive),35.8% (inactive),3.47% (active),37% (inactive),13.9% (inactive),10.9% (inactive),20.3% (inactive),11.1% (inactive)
Cc1ccc(Cl)cc1N1CCN(C(=O)[C@@H]2C[C@@H]2c2ccc(F)cc2)CC1,83.4% (inactive),97.6% (inactive),97.6% (inactive),101% (inactive),90.6% (inactive),68.8% (inactive),98.8% (inactive),85.1% (inactive)
CC(=O)N1N=C(c2ccc(Nc3nc(Nc4ccc(F)cc4)nc(Nc4ccc(F)cc4)n3)cc2)CC1c1ccccc1 (configuration not stated),56.2% (inactive),120% (inactive),105% (inactive),95.7% (inactive),66.2% (inactive),80.7% (inactive),94.3% (inactive),89.1% (inactive)
O=C1c2cccc3cccc(c23)C(=O)N1N1C(=O)c2cccc3c(N4CCNCC4)ccc(c23)C1=O,93.6% (inactive),89.8% (inactive),99.9% (inactive),78.7% (inactive),29% (inactive),58.1% (inactive),79.4% (inactive),82.2% (inactive)
O=C(Cc1ccc(F)cc1)c1ccccc1,112% (inactive),97.2% (inactive),106% (inactive),110% (inactive),103% (inactive),103% (inactive),106% (inactive),111% (inactive)
COc1cc(C=O)ccc1Oc1ccc([N+](=O)[O-])cc1[N+](=O)[O-],75.2% (inactive),98% (inactive),112% (inactive),91.7% (inactive),99.2% (inactive),94.9% (inactive),109% (inactive),105% (inactive)
COC(=O)/C=C1/SC(N2N=C(c3cccs3)CC2c2ccc(F)cc2)=NC1=O (configuration not stated),38.9% (inactive),66.1% (inactive),43.2% (inactive),3.45% (active),10.1% (inactive),-15.3% (active),33.7% (inactive),30.5% (inactive)
Nc1nc(CSc2n[nH]c(N)n2)nc(Nc2ccccc2)n1,94.5% (inactive),95.7% (inactive),94.7% (inactive),99% (inactive),93.3% (inactive),105% (inactive),110% (inactive),98.4% (inactive)
CN1C(=O)N(C)C2(c3ccccc3)N(CC(=O)Nc3ccccc3O)C(=O)NC12c1ccccc1 (configuration not stated),98.5% (inactive),104% (inactive),106% (inactive),97.4% (inactive),101% (inactive),98.3% (inactive),118% (inactive),105% (inactive)
Cc1ccc(Cc2cnc(NC(=O)c3cc(C)oc3C)s2)cc1,58.3% (inactive),74% (inactive),4.22% (active),51.6% (inactive),32% (inactive),72.4% (inactive),89.3% (inactive),38.4% (inactive)
COc1cc(/C=C(/c2ccccc2)[N+](=O)[O-])c(OC)c2c1OCO2,-55.9% (active),-84.4% (active),-23% (active),-40.5% (active),-36.4% (active),-86.4% (active),-91% (active),-50.8% (active)
N#Cc1c(N)nnn1Cc1cc(=O)oc2ccc(O)cc12,98% (inactive),111% (inactive),105% (inactive),104% (inactive),96.8% (inactive),89.3% (inactive),110% (inactive),107% (inactive)
COc1cc(/C=C/C(=O)c2ccc(NC(=O)CSc3nnc(-c4cc(-c5ccccc5)nc5ccccc45)n3-c3ccccc3)cc2)cc(OC)c1OC,73% (inactive),90.7% (inactive),92.2% (inactive),90.5% (inactive),74.3% (inactive),79% (inactive),88.3% (inactive),63.5% (inactive)
CC1(C)C(N)=Nc2cc(OCCCN3Cc4ccc(OCCc5cn(CC(=O)N6CCC(CCN7CCCC7)CC6)nn5)cc4C3)c(OCC3CC3)cc21,92.3% (inactive),100% (inactive),102% (inactive),109% (inactive),89.3% (inactive),103% (inactive),122% (inactive),107% (inactive)
CN1CCN(Cc2ccc(NC(=O)c3nc4ccc5[nH]ncc5c4c4c3CCCC4)cc2C(F)(F)F)CC1,-69.3% (active),-78.5% (active),-82.6% (active),-60% (active),-68.5% (active),-90.4% (active),-80.7% (active),-73.4% (active)
COc1cc(F)c(/C=C/c2cc(/C=C/c3cc(OC)c(OC)cc3F)n(-c3cc(F)cc(F)c3)n2)cc1OC,64% (inactive),75.5% (inactive),-4.07% (active),0.82% (active),8.88% (active),100% (inactive),85.5% (inactive),27.9% (inactive)
COc1ccc(C2=C(CN)C(O)NC(=NCC(=O)c3ccc4ccccc4c3)N2)cc1 (configuration not stated),101% (inactive),99% (inactive),103% (inactive),112% (inactive),96.2% (inactive),92.7% (inactive),107% (inactive),97.2% (inactive)
CCCCCC#CC1OC23CCCCC2C(C#N)(C(=N)O3)C1(C#N)C#N (configuration not stated),113% (inactive),89.9% (inactive),92.6% (inactive),95.5% (inactive),88.4% (inactive),89.2% (inactive),102% (inactive),99.3% (inactive)
CC1=C2[C@@H](CC1)[C@]1(C)O[C@@](C3CC3)(C[C@H]1OC(=O)CO)[C@H]2OC(=O)/C=C/c1ccccc1,82.2% (inactive),6.63% (active),104% (inactive),103% (inactive),96.4% (inactive),89.4% (inactive),88.4% (inactive),97.1% (inactive)
Nc1ccc(S(=O)(=O)c2ccc(N)cc2)cc1,104% (inactive) and 100% (inactive),104% (inactive) and 110% (inactive),94.6% (inactive),108% (inactive) and 92.5% (inactive),99.5% (inactive) and 104% (inactive),107% (inactive) and 94.9% (inactive),98% (inactive) and 108% (inactive),106% (inactive) and 109% (inactive)
COC(=O)c1c2c(c(C)[n+]([O-])c1C)C(=O)C(NCCN1CCOCC1)=CC2=O,80.6% (inactive),91.4% (inactive),49.9% (inactive),64.3% (inactive),55.9% (inactive),28.3% (inactive),74.1% (inactive),71.6% (inactive)

# From PubChem BioAssay (NCI)
